# Reference: PubChem BioAssay (NCI)
# The panel holds about 79,000 compounds, 15% with a hit somewhere; the sample as a whole holds those more often. A number with no mark means an inactive call. The source made the active and inactive calls. No stated cut-off is given here; in the data, active means growth inhibition above about 70%; inactive means the rest.
# Assay: NCI Yeast Anticancer Drug Screen. Data for the mec2-1 strain (AID 157)
# Settings: S. cerevisiae mec2-1 strain, at 50.0 µM, active compounds read high
# How it was run: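 Cells of the genetically defined mec2-1 yeast strain are incubated with test compound. Inhibition of growth is calculated against vehicle-treated controls.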
row,Compound,growth inhibition
1,COc1ccc(OC)c2c(NCCNCCO)cc(NCCNCCO)nc12,-4.75%
2,CC(=O)NNC(=S)N/C=C(\C#N)c1nc2ccccc2s1,12.2%
3,COc1ccc(Cc2cc3c(cc2OCCOC(C)=O)OCO3)cc1,11.3%
4,NCCC(=O)NCCSSCCNC(=O)CCN,11%
5,CCN1CCCC1CO (stereo not given),-25.1%
6,Cc1cccc(/C=N/Nc2ccc([N+](=O)[O-])cc2[N+](=O)[O-])c1C,-6%
7,N#Cc1c(-c2ccco2)cc(-c2ccccc2)[nH]c1=O,8.1%
8,COc1ccc(C(C)Nc2cc(OC)c(OC)c(OC)c2)cc1 (stereo not given),-14.1%
9,CC1=NN(C(=O)c2ccccc2O)C(=O)/C1=C/c1ccc(O)cc1,-16.1%
10,[N-]=[N+]=NC12CC3C4CC5CC3C(C1)C(C5)C4C2,0.6%
11,C[N+](C)(CCCn1ccnc1[N+](=O)[O-])CCCn1ccnc1[N+](=O)[O-],-6%
12,O=C1C(=C(C(F)(F)Cl)C(F)(F)Cl)C2CCC1C2 (stereo not given),-3.35%
13,NC(=O)c1cc[n+](-c2ccc([N+](=O)[O-])cc2[N+](=O)[O-])cc1,0.45%
14,O=C(/C=C(\Br)c1ccccc1)c1ccccc1,99.5% (active)
15,Cn1cc(C(=O)C2CCCCC2)ccc1=O,-11.8%
16,N#CCC(=O)N1CCCC1,-32.3%
17,CC/C(C)=N/NS(C)(=O)=O,-7.55%
18,CCCCCCCCCCOc1ccc(OCCCCCCCCC)cc1,-15.8%
19,C=CCCCCCCCCC(=O)N1CCN(C)CC1,-14%
20,CC(Cc1cccc2ccccc12)(C(=O)O)C(=O)O,-4.1%

row,Compound,growth inhibition
1,Cc1ccc([N+](=O)[O-])cc1NC(=O)NCCCl,4.55%
2,C=C1CC[C@H]2C(=O)OC(c3ccoc3)C[C@]2(C)C/C=C\C=C/1C(=O)OC (stereo not given in full),-11.7%
3,O=C(CCC(=O)Nc1cc(Cl)ccc1Cl)CC(=O)c1ccc([N+](=O)[O-])cc1,28.9%
4,O=c1c2ccccc2c(=O)n2n1CC=CC2,-4.2%
5,CCCCN=C(C)CC(=O)CC(=O)c1ccccc1,23.1%
6,CC(=N\N=C\c1ccccn1)/C(C)=N/N=C(C)/C(C)=N/N=C/c1ccccn1,17.9%
7,CC(C)OP(=O)(c1ccccc1)c1ccc2c(c1)OCCOCCOCCOCCO2 (stereo not given),-2.2%
8,O=[N+]([O-])c1cc2c(cc1Br)C1C(C3C2C2(Cl)C(Cl)=C(Cl)C3(Cl)C2(Cl)Cl)C2(Cl)C(Cl)=C(Cl)C1(Cl)C2(Cl)Cl (stereo not given),5.4%
9,CC1(C)OCC(C2OC3OC(C)(C)OC3/C2=N/NC(=O)c2cc3cc(OCc4ccccc4)ccc3[nH]2)O1 (stereo not given),90.8% (active)
10,CC(C(=O)O)N(C)C(=O)OCc1ccccc1 (stereo not given),-21.1%
11,OCc1ccc(CO)cc1,29.6%
12,Cc1ccc2c(c1)C(c1cccc3ccccc13)OC2=O (stereo not given),1.65%
13,Cc1cn(-c2c(C)c(C)c(-n3c(C)ccc3C)c(C)c2C)cc1C,-5.55%
14,CC12CC(=O)NC(=O)N1CCS2 (stereo not given),5.6%
15,CCOC(=O)Cc1cccnc1,-40%
16,O=C(O)c1ccc([C@@H]2C(=O)N(O)[C@@H]3C=CC[C@@H]32)cc1,-12.8%
17,NC1=NCC(c2ccccn2)C1c1ccc(F)cc1 (stereo not given),-34.9%
18,COc1ccc(N2C(=O)CC(c3cc(OC)c(OC)c(OC)c3)CC2=O)cc1,-20.5%
19,COC(=O)c1ccc(S(=O)(=O)O)cc1[N+](=O)[O-],11.9%
20,NS(=O)(=O)c1ccc(N2C(=O)C(=O)N(c3ccccc3)C2=S)cc1,-11.9%
